Data from PubChem BioAssay AID1347076 (National Center for Advancing Translational Sciences (NCATS), 2019).
Where “and” joins values, the source holds several entries; their conditions need not be identical. Identical values can stand only once. Out of some 400,000 compounds screened, about 13,000 (3.2%) were called active. Another 18% or so got no clear call; they are omitted. Calls follow the shape of the dose curve; as a rule, active = well fitted cell-killing curve with a large enough effect; inconclusive = small, poorly fitted or top-dose-only effect, or effect the other way; inactive = flat fitted curve, though single readings scatter. The list comes from a sample in which actives are over-represented; it also holds similar structures and randomly drawn compounds.

assay: qHTS assay for MDR1-selective chemotherapeutics: Primary screen using the drug-selected MDR subline cells KB-V1; conditions: KB-V1 MDR cells viability, CellTiter-Glo, 72 h; series mostly up to 46.1 µM; activity change, negative = cytotoxicity: at the top concentration; also: nearly all actives have a fitted effect of over 60% in size
Procedure, shortened: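 Potencies derive from concentration-effect curves fitted to normalized luminescence (CellTiter-Glo) of KB-V1 cells treated for 72 h at 37 degrees C in phenol-red-free DMEM containing 10% FBS.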
% is scaled to controls: 0 for no effect and ±100 for the full control effect; potency is read from the fitted curve at half-maximal effect.

Compound	activity change, negative = cytotoxicity	Potency
CC(NC(=O)Cn1cc(C(F)(F)F)cc(Cl)c1=O)c1ccccc1 (configuration not stated)	-0.457% (inactive)	–
CCc1nc2c(OCC(N)=O)cccn2c1N(C)C(=O)c1ccc(OC)cc1	0% (inactive)	–
COc1ccc(CNC(=O)c2ccc(Br)s2)cc1OC	-18.8% (inactive)	–
Nc1ncnc2c1ncn2[C@@H]1O[C@H](C(=O)NCC(F)(F)F)[C@@H](O)[C@H]1O	13.3% (inactive)	–
O=S(=O)(Nc1ccc2nc(-c3cccc(Cl)c3)oc2c1)c1ccccc1	2.99% (inactive)	–
O=S(=O)(/N=C(/Nc1ccccn1)c1ccccc1)c1ccc(Cl)cc1	–	14.6 µM (active)
FC(F)(F)c1ccccc1Cc1c(-c2ccccc2)nc2c3ccccc3ccn12	5.23% (inactive)	–
CS(=O)(=O)c1ccc2nc(NC(=O)c3ccc(Cl)nc3)sc2c1	0.805% (inactive)	–
Cc1ccc(F)c(S(=O)(=O)NC(=O)C2(C)CCN2C(=O)c2ccco2)c1 (configuration not stated)	2.85% (inactive)	–
NCCCCC(C(=O)O)N(C(=O)OCc1ccccc1)C(=O)OCc1ccccc1 (configuration not stated)	-3.19% (inactive)	–
Cc1ccc(Cc2c(-c3ccc(Cl)cc3)nc3c4ccccc4ccn23)cc1	0% (inactive)	–
CCCc1c(C)nc2scc(-c3ccc(Cl)cc3)n2c1=O	-3.42% (inactive)	–
COc1ccc(C(=O)NC(=S)NNC(=O)c2c(-c3ccccc3)noc2C)cc1	–	6.51 µM (active)
CCOc1cc(C2C(C(=O)OC)=C(C)NC3=C2C(=O)c2ccccc23)ccc1O (configuration not stated)	0.212% (inactive)	–
CCCNC(=O)C1(C)CCN(C(=O)c2ccccc2OC(F)(F)F)C1 (configuration not stated)	16.4% (inactive)	–
CN(C(=O)Cn1nnc(-c2ccc(F)cc2)n1)C1CCS(=O)(=O)C1 (configuration not stated)	12.2% (inactive)	–
COc1ccc(NC(=O)c2ccco2)cc1NC(=O)COc1ccc(C)c(C)c1	-4.24% (inactive)	–
CC1CCCCN1C(=O)CCS(=O)(=O)Cc1ccccc1 (configuration not stated)	27.6% (inactive)	–
COC(=O)[C@@]1(Cc2ccc(F)cc2)[C@H]2c3cc(C(=O)N4CCCC4)n(C[C@H](O)CO)c3C[C@H]2CN1C(=O)c1ccccc1	24.6% (inactive)	–
S=c1[nH]c(=S)c2n[nH]nc2[nH]1	-23.8% (inactive)	–
CN(C)c1ccc(NC(=O)CSc2nc(-c3ccco3)cc(C(F)(F)F)n2)cc1	-4.3% (inactive)	–
COc1ccc(S(=O)(=O)NC(=O)C2(C)CCN2C(=O)COc2ccc(Cl)cc2)cc1 (configuration not stated)	4.3% (inactive)	–
O=C(O)C(=Cc1ccc([N+](=O)[O-])cc1)CCc1ccccc1	2.87% (inactive)	–
CCOc1ccccc1N(CC)C(=O)Nc1cn(C)c(=O)c2ccccc12	2.28% (inactive)	–

Compound	activity change, negative = cytotoxicity	Potency
Cc1cccc(NC(=O)Cn2c(=O)n(Cc3ccccc3)c(=O)c3c(C)c(C)sc32)c1	–	5.17 µM (active)
CCN(Cc1ccncc1)C(=S)Nc1ccccc1C	12.6% (inactive)	–
COc1ccccc1CCNS(=O)(=O)c1cn(C)nc1C	14.6% (inactive)	–
CCOC(=O)C1(S(=O)(=O)c2ccccc2)CCN(Cc2ccccc2)CC1	–	16.4 µM (active)
CCOC(=O)c1c(C)oc2ccc(OCC(=O)N(CC)CC)cc12	0% (inactive)	–
Cc1c(Cl)cccc1NC(=O)Nc1ccc(C(=O)N2CCCC2)cc1	–	16.4 µM (active)
COc1ccc2c(c1)CCc1c(C(=O)Nc3cc(C)ccc3O)noc1-2	11.3% (inactive)	–
C[C@@H]1CN([C@@H](C)CO)C(=O)CCCn2nncc2CO[C@@H]1CN(C)S(=O)(=O)c1ccc(-c2ccccc2)cc1	1.41% (inactive)	–
CC(C)(C(=O)N1CCC1(C)C(=O)NS(=O)(=O)c1ccc(Br)cc1)c1ccccc1 (configuration not stated)	5.43% (inactive)	–
NC(CSC(c1ccccc1)(c1ccccc1)c1ccc(-c2ccccc2)cc1)C(=O)O (configuration not stated)	-3.77% (inactive)	–
COc1cc(OC)c(/C=N/NC(=O)c2ccc([N+](=O)[O-])cc2)cc1Br	8.39% (inactive)	–
Cc1cc(Cl)ccc1OCCCC(=O)NCc1ccncc1	–	16.4 µM (active)
Cc1ccc(-c2nc3c(Cl)cc(C(F)(F)F)cn3c2Cc2cccc(Cl)c2)cc1	-0.482% (inactive)	–
CCCCCCC1(C)NC(c2ccc3c(c2)OCO3)=CC(c2ccccc2O)N1 (configuration not stated)	21.4% (inactive)	–
COc1ccccc1CNc1nccn(-c2ccc(F)cc2)c1=O	5.14% (inactive)	–
Nc1cc(=O)c2[nH]cnc2[nH]1	11.3% (inactive)	–
CC(=O)NCCC(=O)Nc1cc(S(=O)(=O)N2CCOCC2)ccc1N1CCOCC1	3.79% (inactive)	–
Cn1c(=O)c2c(nc(Oc3ccc(C#N)cc3)n2Cc2ccc(Cl)cc2Cl)n(C)c1=O	4.58% (inactive)	–
COc1ccc(-c2cc3nc(NCCOc4ccccc4)ccn3n2)cc1	-1.29% (inactive)	–
CCCc1nc2ccccc2c(=O)n1NC(=O)c1c(O)c2ccccc2[nH]c1=O	–	7.31 µM (active)
O=C(COC(=O)c1ccccc1O)NCc1ccco1	27.6% (inactive)	–
CCC1=NN(C(=O)Cc2ccc([N+](=O)[O-])cc2)C(O)(c2ccc(Br)cc2)C1 (configuration not stated)	–	13 µM (active)
COc1ccc2c(CNCCc3ccccc3C)c(C(=O)O)n(Cc3ccccc3C)c2c1	3.86% (inactive)	–
CN(C)c1ccc(/C=C/C=C/c2ccnc3ccccc23)cc1	–	6.51 µM (active)

Compound	activity change, negative = cytotoxicity	Potency
Cc1cc(O)ccc1-c1cc(C(=O)NCc2cc(C(F)(F)F)cc(C(F)(F)F)c2)[nH]n1	7.22% (inactive)	–
N=C1C(c2nc3ccccc3[nH]2)=C(O)CN1NC(=O)c1c[nH]c2ccccc12	11.8% (inactive)	–
Cc1cccc(C(=O)OCC(=O)Nc2sccc2C(N)=O)c1C	1.57% (inactive)	–
Cc1ccccc1S(=O)(=O)NC(=O)C1(C)CCN1C(=O)C1(c2ccccc2)CCCC1 (configuration not stated)	3.11% (inactive)	–
CC(C)CCNC(=O)CN(C(=O)Cn1nnc(-c2ccc(F)cc2)n1)C1CCCC1	–	10.3 µM (active)
CCn1c(Cc2ccccc2)nnc1SCC(=O)Nc1ccccc1	–	20.6 µM (active)
C#CCNC(=O)C[C@@H]1C[C@@]2(C(=O)OCC)CCCC=C2N(Cc2ccco2)C1=O	0% (inactive)	–
O=C(OCc1ccc(-c2ccccc2)cc1)c1cccc(O)c1	-18% (inactive)	–
O=c1ccc(S(=O)(=O)N2CCCC2)cn1Cc1nc(-c2ccccc2)no1	-17.4% (inactive)	–
CCOC(=O)N1CCC(NC(=O)c2ccc3nc(N4CCOCC4)sc3c2)CC1	–	3.66 µM (active)
COc1cc(C2c3cc4c(cc3C(O)C3COC(=O)C23)OCO4)cc(OC)c1OC (configuration not stated)	–	4.11 µM (active) and 231 nM (active)
CCn1ncc(C2=NOC(C(=O)N3CCN(c4ccccc4)CC3)C2)c1C (configuration not stated)	-4.05% (inactive)	–
COc1ccc(C2CC(c3cccc(OC)c3)=NN2c2ccc(S(N)(=O)=O)cc2)cc1 (configuration not stated)	10.7% (inactive)	–
CCn1nccc1C(=O)Nc1ccc(Cl)c(Cl)c1	3.02% (inactive)	–
Nc1nc2ncccn2c1-c1ccccc1	-4.04% (inactive)	–
CCN(CC)c1cc(NC2CCCCC2)c2c3c(onc13)-c1ccccc1C2=O	25.8% (inactive)	–
COc1cc(NC(=O)C2=CC(c3ccc(C)cc3)=NS(=O)(=O)N2C)cc(OC)c1OC	8% (inactive)	–
CCc1nc2ccc(C(=O)NCCNC(C)=O)cn2c1N(CC)Cc1cccc(Br)c1	5.36% (inactive)	–
O=S1(=O)N=C(Oc2cccc(Br)c2)c2ccccc21	5.35% (inactive)	–
COc1c(Cl)cc(Cl)cc1C(=O)Nc1cccc2cccnc12	-0.513% (inactive)	–
O=C(Nc1ccc(Cl)cc1)c1csc([C@@H]2O[C@H](CO)[C@H](O)[C@H](O)[C@H]2O)n1	1.61% (inactive)	–
O=S(=O)(c1ccccc1)N1CCc2ccccc21	-0.951% (inactive)	–
Cc1ccc(C(=O)NNC(=O)C(C)Oc2ccc3ccccc3c2)o1 (configuration not stated)	-25.8% (inactive)	–
Cc1cc(C)n(-c2nc(C(F)(F)F)nc3ccccc23)n1	18.4% (inactive)	–

Compound	activity change, negative = cytotoxicity	Potency
COc1ccc(N)cc1NC(=O)CN1CCOCC1	16.4% (inactive)	–
Cn1nnnc1SCC(=O)Nc1cccc(S(=O)(=O)N2CCCCC2)c1	–	20.6 µM (active)
O=C(NOCc1ccccc1)c1cccc([N+](=O)[O-])c1	-0.0129% (inactive)	–
CC(C)Cc1ccc(S(=O)(=O)N2CCN(C(=O)c3ccco3)CC2)cc1	–	7.31 µM (active)
NS(=O)(=O)c1ccc(CCNC(=O)CCCCCn2c(=O)[nH]c3ccccc3c2=O)cc1	22.6% (inactive)	–
CC(=O)Nc1ccc(NC(=O)CSc2nnnn2-c2ccccc2F)cc1	-14.2% (inactive)	–
OC[C@@H]1CN(Cc2ccc(Cl)cc2)C[C@H](n2cnc3c(NCc4ccncc4)ncnc32)O1	7.29% (inactive)	–
COc1ccc(N(C)S(=O)(=O)c2ccc3c(c2)CC(C)N3C(=O)C2CC2)c(OC)c1 (configuration not stated)	–	8.2 µM (active)
Cc1nc2ccccn2c(=O)c1NC(=O)c1ccc(Br)o1	8.75% (inactive)	–
COc1ccc(CCCNC(=O)C2Cc3c(-c4cccc(C(N)=O)c4)ccnc3O2)cc1 (configuration not stated)	-6.13% (inactive)	–
Fc1ccc(-c2nn(-c3ccccc3Cl)c3c2cnc2ccccc23)cc1	-20.6% (inactive)	–
COc1ccc2[nH]c(=O)c(CN(Cc3nnnn3CCc3ccccc3)CC3CCCO3)cc2c1 (configuration not stated)	-18.1% (inactive)	–
COc1ccc2ncc3c(-c4ccc(C)c(C)c4)nn(CC(=O)NC4CCCC4)c3c2c1	-20.6% (inactive)	–
COc1ccc(NC(=O)c2cc(=O)[nH]c3ccccc23)cc1S(=O)(=O)N1CCOCC1	10.6% (inactive)	–
O=C(Nc1cccc(S(=O)(=O)N2CCCCC2)c1)c1ccc2c(c1)OCO2	–	3.26 µM (active)
COc1ccc2[nH]c(=S)cc(C)c2c1	–	14.6 µM (active)
CCOC(=O)C1CCN(C(=O)Nc2ccc(C)c(Cl)c2)CC1	-17.6% (inactive)	–
Cc1ccc2cccc([N+](=O)[O-])c2n1	8.04% (inactive)	–
Brc1cccc[n+]1Cc1cccc(C[n+]2ccccc2Br)c1	1.12% (inactive)	–
CCc1cccc(NC(=O)c2cnc(N3CCOCC3)c3ccccc23)c1	-2.64% (inactive)	–
Cc1cccc(-c2cnc(C(O)c3ccc4ccccc4c3)[nH]2)c1 (configuration not stated)	-2.55% (inactive)	–
CC(=O)Nc1ccc(C=Cc2ccc([N+](=O)[O-])cc2)cc1	8.12% (inactive)	–
O=c1cc(CSc2ncn[nH]2)[nH]c2ccc(F)cc12	3.56% (inactive)	–
CC(C)(C)c1ccc(C(=O)NCc2ccco2)cc1	0% (inactive)	–

Compound	activity change, negative = cytotoxicity	Potency
CC(C)CCn1c(CN(C)Cc2ccccc2)nc2c1c(=O)n(C)c(=O)n2C	–	9.2 µM (active)
CCOC(=O)c1ccc(NC(=O)C2CC(=O)NC(=Nc3ccc(C)c(C)c3)S2)cc1 (configuration not stated)	0% (inactive)	–
CC(Sc1nnc2c(n1)C1CCC2(C)C1(C)C)C(=O)Nc1ccccc1 (configuration not stated)	–	20.6 µM (active)
CC(O)(c1cccc(F)c1)c1nc(-c2ccc3c(c2)OCO3)cs1 (configuration not stated)	3.39% (inactive)	–
CC(OC(=O)c1cccc(S(=O)(=O)N2CCOCC2)c1)C(=O)NCC1CCCCC1 (configuration not stated)	2.96% (inactive)	–
CC(=O)Nc1ccc(SC[C@H](Cc2ccccc2)N2CC[C@@H](C)CCC2=O)cc1	0.636% (inactive)	–
CCS(=O)(=O)Nc1cc(C(=O)OC)ccc1C(=O)OC	12.8% (inactive)	–
CC1(c2cccc(N)c2)OCCO1	14.4% (inactive)	–
O=S(=O)(NCc1ccco1)c1cnc(Cl)c(Cl)c1	27.2% (inactive)	–
Cc1sc2ncnc(SCC(=O)NC3CCS(=O)(=O)C3)c2c1C (configuration not stated)	-1.3% (inactive)	–
COc1cc(C)c(CN2CCN(C(=O)CCC(=O)c3ccc(C)s3)CC2)cc1OC	-26.6% (inactive)	–
O=C(CNCc1ccc(F)cc1)Nc1ccccc1-c1ccccc1	–	13 µM (active)
COc1ccccc1N1CC(O)=C(c2nc3ccccc3s2)C1=N	–	10.3 µM (active)
Cc1ccc(S(=O)(=O)N/N=C\c2cc3c(cc2[N+](=O)[O-])OCO3)cc1	-14.7% (inactive)	–
Cc1cc(Nc2ccc(C(=O)N3CCCCC3)cc2)c2cccc(C)c2n1	-12.8% (inactive)	–
Cc1c(NS(=O)(=O)c2cccc(C(=O)Nc3ccc(SC(F)F)cc3)c2)c(=O)n(-c2ccccc2)n1C	–	5.17 µM (active)
CCCCC(=O)N(C)c1c(CC)nc2c(OCc3ccc(S(C)(=O)=O)cc3)cccn12	-12.7% (inactive)	–
CCOc1ccccc1CNC(=O)c1cnc2c(-c3ccc(OCC)c(OCC)c3)c(C)nn2c1C	0.381% (inactive)	–
CC(=O)Nc1cccc(Nc2ccc(C#N)cc2)c1	2.59% (inactive)	–
CC(=O)c1ccc(N2CCN(C(=O)c3ccc(Cl)c(S(=O)(=O)NC4CC4)c3)CC2)c(F)c1	6.94% (inactive)	–
COc1cccc(CNc2nc3cc(-c4csc5ccccc45)sc3c(=O)n2C)c1	1.56% (inactive)	–
